IDE exosite inh: exo-site inhibitors of human insulin-degrading enzyme; P14735; actives 6.3% (n = 17,000); AID 1259349; z-score at 20 µM; purified IDE, FL-6b probe fluorescence polarization; hits give low values;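 active means z-score of -3 or lower, meaning strong loss of probe binding signal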;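 further: His-tagged human IDE residues 42-1019 made in E. coli with 30 nM FL-6b probe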
Target sequence (P14735 42-1019 limits assumed): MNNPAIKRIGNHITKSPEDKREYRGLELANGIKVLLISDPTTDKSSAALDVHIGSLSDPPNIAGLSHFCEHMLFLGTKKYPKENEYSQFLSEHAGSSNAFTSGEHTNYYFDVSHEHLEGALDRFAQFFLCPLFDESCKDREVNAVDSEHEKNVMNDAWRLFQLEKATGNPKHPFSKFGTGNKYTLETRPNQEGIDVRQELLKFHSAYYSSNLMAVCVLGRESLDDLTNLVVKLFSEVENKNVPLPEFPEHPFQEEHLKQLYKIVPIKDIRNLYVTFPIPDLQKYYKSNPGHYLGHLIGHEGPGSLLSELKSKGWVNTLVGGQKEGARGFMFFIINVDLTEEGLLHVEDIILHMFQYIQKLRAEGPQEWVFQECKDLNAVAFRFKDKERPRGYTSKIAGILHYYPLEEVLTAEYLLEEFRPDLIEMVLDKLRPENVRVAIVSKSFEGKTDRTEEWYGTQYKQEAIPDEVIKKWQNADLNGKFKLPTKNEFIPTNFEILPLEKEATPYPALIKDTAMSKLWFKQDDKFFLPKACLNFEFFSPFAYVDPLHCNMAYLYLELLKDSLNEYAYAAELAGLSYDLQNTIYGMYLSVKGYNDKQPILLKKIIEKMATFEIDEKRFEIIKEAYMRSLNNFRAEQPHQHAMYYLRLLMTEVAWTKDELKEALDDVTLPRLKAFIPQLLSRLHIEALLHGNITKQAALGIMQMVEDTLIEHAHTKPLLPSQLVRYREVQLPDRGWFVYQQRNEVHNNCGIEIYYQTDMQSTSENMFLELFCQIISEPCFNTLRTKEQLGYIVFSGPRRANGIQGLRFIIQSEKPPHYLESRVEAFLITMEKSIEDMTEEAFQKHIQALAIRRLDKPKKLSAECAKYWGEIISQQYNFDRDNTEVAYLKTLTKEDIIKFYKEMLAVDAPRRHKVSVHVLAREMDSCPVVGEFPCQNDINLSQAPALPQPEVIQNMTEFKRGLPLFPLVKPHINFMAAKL
Each line names hits and unclear results; the compound was inactive in the other large screens; ! = not active in a repeat. This excerpt belongs to a sample that is enriched for hits.

Cc1ccccc1S(=O)(=O)N1CCCCN2[C@H](CO)[C@@H](c3ccc(-c4cccc(F)c4)cc3)[C@@H]2C1	IDE exosite inh -7.34
CNC(=O)C[C@H]1CC[C@@H]2[C@@H](COc3ccc(NC(=O)c4ccccc4F)cc3C(=O)N2C)O1	none
O=C(C1CC1)N1CC(=O)N2[C@H](C1)[C@H](c1ccc(-c3ccccc3F)cc1)[C@@H]2CO	none
C[C@@H]1C(=O)N[C@@H](c2ccc3c(c2)OCO3)CC=CC[C@H](C)Oc2ccccc2C(=O)N1C (mixture of isomers)	none
N#C[C@@H]1[C@@H](c2ccc(/C=C/c3ccccc3)cc2)[C@@H](CO)N1C(=O)C1CCC1	none
CCc1csc(N2[C@@H](C#N)[C@@H](c3ccccc3C3=CCCC3)[C@@H]2CO)n1	none
OC[C@@H]1[C@@H](c2ccc(C#Cc3ccccc3F)cc2)[C@H]2CN(Cc3cncnc3)CCCCN12	none
OC[C@H]1[C@H](c2ccc(/C=C/c3ccccc3)cc2)[C@@H]2CN(Cc3ccncc3)CCCCN12	IDE exosite inh -4.5
OC[C@H]1[C@H](c2ccc(C#CC3CCCC3)cc2)[C@@H]2CN(CCC(F)(F)F)CCCCN12	none
COc1ccccc1-c1ccc([C@@H]2[C@@H](CO)N3CCCCN(C(=O)NC4CCCC4)C[C@H]23)cc1	IDE exosite inh -8.39
COc1ccccc1-c1cn(CC[C@H]2CC[C@H](NC(=O)C3CCCCC3)[C@H](CO)O2)nn1	none
O=C1CN(S(=O)(=O)c2ccccc2)C[C@@H]2[C@@H](c3ccc(C#CCc4ccccc4)cc3)[C@@H](CO)N12	none
N#Cc1ccc(-c2ccc([C@H]3[C@@H](CO)N4C(=O)CNC[C@H]34)cc2)cc1	none
C/C=C/c1ccc([C@H]2[C@@H](CO)N3C(=O)CN(C(=O)Cc4cccnc4)C[C@@H]23)cc1	none
CC(C)[C@H]1C(=O)N[C@H](c2cccc(Cl)c2)CC=CC[C@@H](C)Oc2ccccc2C(=O)N1C (mixture of isomers)	none
OC[C@@H]1[C@H](c2ccc(-c3ccccc3F)cc2)[C@H]2CN(Cc3cncnc3)CCCCN12	none
O=C(c1ccccc1)N1C[C@H]2[C@@H](c3ccccc31)[C@@H](CO)N2Cc1ccccn1	none
COc1ccc(NC(=O)N2CCCCN3[C@H](CO)[C@H](c4ccc(-c5ccccc5C)cc4)[C@@H]3C2)cc1	none
CCC(=O)N1[C@H](CO)[C@H](c2ccc(C3=CCCCC3)cc2)[C@H]1CNC1CCCC1	none
C[C@@H]1CN([C@@H](C)CO)C(=O)c2cccc(NC(=O)Nc3ccc(C(F)(F)F)cc3)c2O[C@H]1CN(C)S(=O)(=O)c1cn(C)cn1	none
O=C(CC1CC1)N1CC(=O)N2[C@H](CO)[C@@H](c3ccc(C#Cc4cccc(F)c4)cc3)[C@H]2C1	none
CCCNC(=O)N1[C@H](C#N)[C@H](c2ccc(-c3ccccc3F)cc2)[C@H]1CO	none
C/C=C/c1ccccc1[C@@H]1[C@@H](CO)N(C(=O)Cc2ccccn2)[C@H]1C#N	none
O=C(c1ccc(F)cc1)N1CC(=O)N2[C@H](CO)[C@H](c3ccc(-c4cccnc4)cc3)[C@@H]2C1	none
O=C(CC1CC1)N1CC(=O)N2[C@@H](CO)[C@H](c3ccc(C#Cc4ccccc4)cc3)[C@@H]2C1	IDE exosite inh -11
COc1ccc(-c2ccc([C@@H]3[C@@H](CO)N4C(=O)CN(C(=O)NC(C)C)C[C@@H]34)cc2)cc1	none
COc1ccc(C[C@H]2CCn3nncc3COCCCNC2=O)cc1	none
O=C(Cc1cccnc1)N1CC(=O)N2[C@H](C1)[C@H](c1ccc(/C=C/c3ccccc3)cc1)[C@@H]2CO	IDE exosite inh -5
O=C(CC1CC1)N1CC(=O)N2[C@H](CO)[C@H](c3ccc(C#Cc4cccc(F)c4)cc3)[C@@H]2C1	IDE exosite inh -3.2
O=C(CC1CC1)N1CC(=O)N2[C@@H](CO)[C@H](c3ccc(C#Cc4cccc(F)c4)cc3)[C@@H]2C1	none
O=C(c1ccccc1F)N1CC(=O)N2[C@H](C1)[C@@H](c1ccc(-c3ccccc3)cc1)[C@@H]2CO	IDE exosite inh -3.2
CCS(=O)(=O)N1CCCCN2[C@@H](CO)[C@@H](c3ccc(-c4ccccc4C)cc3)[C@@H]2C1	IDE exosite inh -14
COc1cccc(C(=O)N2C[C@H]3[C@@H](c4ccccc42)[C@@H](CO)N3C(=O)c2cccc(F)c2)c1	none
COCC#Cc1ccc([C@H]2[C@H](CO)N3C(=O)CN(C(=O)C4CCOCC4)C[C@@H]23)cc1	none
O=C(Cc1cccnc1)N1CC(=O)N2[C@@H](CO)[C@H](c3ccc(/C=C/c4ccccc4)cc3)[C@@H]2C1	none
OC[C@H]1[C@H](c2ccc(-c3ccccc3F)cc2)[C@@H]2CN(Cc3cncnc3)CCCCN12	none
COc1ccccc1CN1C[C@@H]2N[C@H](C1)C2c1ccc(-c2ccccc2OC)cc1 (stereo partly specified)	IDE exosite inh -10
CCC(=O)N1CCCCN2[C@H](CO)[C@@H](c3ccc(/C=C/c4ccccc4)cc3)[C@@H]2C1	IDE exosite inh -4.5
Cc1cccc(-c2ccc([C@H]3[C@@H](CO)N4CCCCN(S(=O)(=O)c5ccccc5F)C[C@H]34)cc2)c1	IDE exosite inh -3.53
O=C(Cc1cccnc1)N1CC(=O)N2[C@H](CO)[C@@H](c3ccc(/C=C/c4ccccc4)cc3)[C@@H]2C1	none
Cc1ccccc1-c1ccc([C@H]2[C@@H](CO)N3CCCCN(S(C)(=O)=O)C[C@H]23)cc1	IDE exosite inh -7.7
CS(=O)(=O)N1CCCCN2[C@H](C1)[C@H](c1ccc(C3=CCCC3)cc1)[C@@H]2CO	none
COc1ccc(C#Cc2ccc([C@H]3[C@@H](CO)N4C(=O)CN(C(=O)c5ccncc5)C[C@@H]34)cc2)cc1	none
O=C(Nc1ccccc1F)N1CC(=O)N2[C@H](C1)[C@@H](c1ccc(C#Cc3ccc(F)cc3)cc1)[C@@H]2CO	none
O=C(C1CC1)N1CC(=O)N2[C@H](CO)[C@@H](c3ccc(-c4ccccc4F)cc3)[C@H]2C1	none
CCCN1C[C@H](C)[C@@H](OC)CN(C)C(=O)c2cc(NC(=O)Nc3cccc(F)c3)ccc2OC[C@H]1C	none
O=C(CC1CC1)N1CC(=O)N2[C@H](CO)[C@H](c3ccc(C#Cc4ccccc4)cc3)[C@H]2C1	IDE exosite inh -16
CC(C)NC(=O)N1CC2(C1)[C@@H](c1ccccc1)[C@@H](CO)N2C(=O)C1CCOCC1	none
Cc1ccccc1-c1ccc([C@H]2[C@@H](CO)N3CCCCN(S(=O)(=O)Cc4ccccc4)C[C@H]23)cc1	none
Cc1cccc(-c2ccc([C@@H]3[C@@H](CO)N4C(=O)CN(S(=O)(=O)c5cccc(F)c5)C[C@@H]34)cc2)c1	none
O=C(c1cccc(F)c1)N1CCCCN2[C@H](CO)[C@@H](c3ccc(-c4cccnc4)cc3)[C@H]2C1	none
CCC(=O)NC[C@H]1[C@H](c2ccc(C3=CCCC3)cc2)[C@H](CO)N1C(=O)C1CC1	none
Cc1ccccc1S(=O)(=O)N1CCCCN2[C@@H](CO)[C@H](c3ccc(-c4cncnc4)cc3)[C@@H]2C1	none
COc1cccc(NC(=O)N2CC(=O)N3[C@H](C2)[C@@H](c2ccc(C#CC4CCCCC4)cc2)[C@@H]3CO)c1	none
CN1CCCCN2[C@@H](CO)[C@@H](c3ccc(/C=C/c4ccccc4)cc3)[C@@H]2C1	IDE exosite inh -6.8
CCS(=O)(=O)N1CC2(C1)[C@H](c1ccccc1)[C@H](CO)N2Cc1ccccn1	none
